For orientation: AC50 means the concentration giving half of the maximal activity seen.

The record followed here is PubChem BioAssay (EPA / NIEHS).

Assay [1] concerns the target guinea pig Opioid, Kappa 1 Receptor (OpiateK), OPRK1 (gene 100135587) (UniProt P41144). Kind of assay: NVS_GPCR_gOpiateK: NovaScreen (NVS) G Protein-Coupled Receptor Assay for guinea pig Opioid, Kappa 1 Receptor (OpiateK) (AID 2283252).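 Also: active means reduced radioligand binding relative to DMSO.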 The method, boiled down: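 Cell-free tissue prep: guinea pig cerebellar membranes, radioligand displacement, 2 h incubation. Readout: filtration plus scintillation counting. Primary single-point 25 uM duplicate; actives retested in concentration series; DMSO negative control.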

Assay [2] has as its system guinea pig Leukotriene B4 Receptor (LTB4), gene 100379538. In words: NVS_GPCR_gLTB4: NovaScreen (NVS) G Protein-Coupled Receptor Assay for guinea pig Leukotriene B4 Receptor (LTB4) (AID 2283247). In short, it runs like this:
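Membranes from guinea pig spleen incubated 2 h with radioligand and compound; bound counts measured by filtration and scintillation. Screened first at 25 uM in duplicate, then actives titrated to a 50 uM top concentration relative to DMSO.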

Assay [3] can be described thus: NVS_GPCR_bNPY_NonSelective: NovaScreen (NVS) G Protein-Coupled Receptor Assay for bovine Neuropeptide Y (NPY) Receptor, Non-selective Binding (AID 2283245). The method, boiled down:
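Displacement of radioligand from bovine hippocampal membrane receptors, read by filtration and scintillation counting after 1 hour. Concentration-response to a top of 50 uM followed a 25 uM duplicate primary screen. Loss of signal versus DMSO.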

The target of assay [4] is guinea pig Leukotriene D4 Receptor (LTD4), CYSLTR1 (gene 100135514) (UniProt Q2NNR5). In words: NVS_GPCR_gLTD4: NovaScreen (NVS) G Protein-Coupled Receptor Assay for guinea pig Leukotriene D4 Receptor (LTD4) (AID 2283248). In short, it runs like this: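 Guinea pig lung membrane preparation; bound radioligand measured by filter scintillation after 1 h, loss of signal versus DMSO marking displacement. Compounds tested at 25 uM in duplicate, hits retested to max 50 uM.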

Assay [5] addresses human Serotonin, 5-Hydroxytryptamine Receptor 5A (5HT5A), HTR5A (gene 3361) (UniProt P47898). In words: NVS_GPCR_h5HT5A: NovaScreen (NVS) G Protein-Coupled Receptor Assay for human Serotonin, 5-Hydroxytryptamine Receptor 5A (5HT5A) (AID 2283251). In short, it runs like this: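 Membranes from HEK293 cells, radioligand binding read by filtration and scintillation after 1 h. Single-concentration duplicate testing at 25 uM, then concentration-response for actives; positive-direction fitting relative to DMSO.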

For assay [6], the target named is human Adenosine A2a Receptor (AdoRA2a), ADORA2A (gene 135) (UniProt P29274). In words: NVS_GPCR_hAdoRA2a: NovaScreen (NVS) G Protein-Coupled Receptor Assay for human Adenosine A2a Receptor (AdoRA2a) (AID 2283256). In short, it runs like this: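 HEK293-derived receptor preparation, radioligand displacement, 1.5 h, filtration + scintillation read. Loss of bound signal scored vs DMSO. Single-point 25 uM in duplicate first, then concentration-response for actives.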

For assay [7], the target named is human Adrenergic, Alpha 2c Receptor (Adra2C), ADRA2C (gene 152) (UniProt P18825). In words: NVS_GPCR_hAdra2C: NovaScreen (NVS) G Protein-Coupled Receptor Assay for human Adrenergic, Alpha 2c Receptor (Adra2C) (AID 2283259). The method, boiled down: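 Screened first in duplicate at 25 uM, with actives then run as concentration series. Membranes from Sf9 cells were exposed for 1 h, and displacement of radioligand was counted after filtration, using DMSO as baseline.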

For assay [8], the target named is human Serotonin, 5-Hydroxytryptamine Receptor 2A (5HT2A), HTR2A (gene 3356) (UniProt P28223). In words: NVS_GPCR_h5HT2A: NovaScreen (NVS) G Protein-Coupled Receptor Assay for human Serotonin, 5-Hydroxytryptamine Receptor 2A (5HT2A) (AID 2283249). In short, it runs like this: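 Radioligand displacement on human cortex tissue extract, counted by filtration and scintillation 1.5 h post-dosing. Initial single-concentration screen at 25 uM in duplicate, concentration series in follow-up; DMSO as baseline.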

The test system of assay [9] is rat Monoamine Oxidase, MAO-A, Central (MAOAC), gene 29253. Kind of assay: NVS_ENZ_rMAOAC: NovaScreen (NVS) Enzymatic Assay for rat Monoamine Oxidase, MAO-A, Central (MAOAC) (AID 2283243).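 Also: potency refers to inhibition seen as signal drop below DMSO baseline.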 The method, boiled down: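 Lysate-based radiometric enzyme assay using rat brain tissue; 1.5 h treatment; 25 uM single-point duplicate screen, concentration-response follow-up; loss of signal versus DMSO.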

Assay [10] addresses Adenosine receptor A1 (Bos taurus) (UniProt P28190). In words: NVS_GPCR_bAdoR_NonSelective: NovaScreen (NVS) G Protein-Coupled Receptor Assay for bovine Adenosine Receptor (AdoR), Non-selective Binding (AID 2283244). The method, boiled down:
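Cell-free binding with membranes from bovine striatum: radioligand displaced by test chemical, read after 1 h by filtration and scintillation. Single-point 25 uM duplicate primary, 50 uM top concentration in follow-up curves, DMSO baseline.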

For assay [11], the target named is human Adenosine A1 Receptor (AdoRA1), ADORA1 (gene 134) (UniProt P30542). Kind of assay: NVS_GPCR_hAdoRA1: NovaScreen (NVS) G Protein-Coupled Receptor Assay for human Adenosine A1 Receptor (AdoRA1) (AID 2283254). In short, it runs like this: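 Radioligand binding was run on human cortical membranes, cell-free, with filter-based scintillation counting 1 h after dosing. The primary screen was duplicate at 25 uM, followed by concentration series. Signal loss versus DMSO was fitted positive-direction.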

Assay [12] concerns the target human Serotonin, 5-Hydroxytryptamine Receptor 6 (5HT6), HTR6 (gene 3362) (UniProt P50406). In words: NVS_GPCR_h5HT6: NovaScreen (NVS) G Protein-Coupled Receptor Assay for human Serotonin, 5-Hydroxytryptamine Receptor 6 (5HT6) (AID 2283253). The method, boiled down: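 Filter scintillation counting of radioligand displacement from HEK293-expressed 5HT6, 1 hour post-dose, with loss of signal relative to DMSO. Single 25 uM duplicates first, with concentration series for confirmation.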

Assay [13] concerns the target human Serotonin, 5-Hydroxytryptamine Receptor 7 (5HT7), HTR7 (gene 3363) (UniProt P34969). Kind of assay: NVS_GPCR_h5HT7: NovaScreen (NVS) G Protein-Coupled Receptor Assay for human Serotonin, 5-Hydroxytryptamine Receptor 7 (5HT7) (AID 2283255).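 Also: hits reduce specific radioligand binding relative to DMSO.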 In short, it runs like this: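 Filter-bound radioactivity counted after 1 h, with loss of specific radioligand binding fitted against DMSO. Membrane protein came from CHO cells expressing human 5HT7. Chemicals were tested first at 25 uM in duplicate, then in concentration series if active.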

Assay [14] addresses human Dopamine Receptor D4.4 (DRD4.4), DRD4 (gene 1815) (UniProt P21917). Kind of assay: NVS_GPCR_hDRD4.4: NovaScreen (NVS) G Protein-Coupled Receptor Assay for human Dopamine Receptor D4.4 (DRD4.4) (AID 2283264). In short, it runs like this: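 Filter-binding assay with a tritiated or iodinated ligand, cell-free receptor prepared from CHO, 1 hour. Loss of bound radioactivity versus DMSO; single 25 uM duplicate screen, then concentration-response for actives.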

Assay [15] concerns the target Beta-2 adrenergic receptor (Homo sapiens) (UniProt P07550). In words: NVS_GPCR_hAdrb2: NovaScreen (NVS) G Protein-Coupled Receptor Assay for human Adrenergic, Beta 2 Receptor (Adrb2) (AID 2283261). In short, it runs like this: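 Compounds screened in duplicate at 25 uM, then actives in concentration series. Human beta-2 receptor from CHO material, cell-free; radioligand displacement after 1 h measured by filtration and scintillation against DMSO baseline.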

Assay [16] has as its system guinea pig Muscarinic, Peripheral (Mperiperal) Receptor, Non-selective Binding, gene 100379235. In words: NVS_GPCR_gMPeripheral_NonSelective: NovaScreen (NVS) G Protein-Coupled Receptor Assay for guinea pig Muscarinic, Peripheral (Mperiperal) Receptor, Non-selective Binding (AID 2283250). In short, it runs like this:
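Screened in duplicate at 25 uM, hits retested in concentration series to 50 uM max, using bladder membrane radioligand displacement from guinea pig. Filtration and scintillation counting 1 h post-dose, fitted relative to DMSO.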

Assay [17] addresses human Adrenergic, Beta 1 Receptor (Adrb1), ADRB1 (gene 153) (UniProt P08588). In words: NVS_GPCR_hAdrb1: NovaScreen (NVS) G Protein-Coupled Receptor Assay for human Adrenergic, Beta 1 Receptor (Adrb1) (AID 2283258). The method, boiled down:
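Membranes/protein extracted from human neuroepithelioma cells, radioligand competition binding read by filtration and scintillation 2 h post-dose. Single 25 uM duplicate screen, then concentration-response follow-up; DMSO as negative control.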

For assay [18], the target named is human Adrenergic, Beta 3 Receptor (Adrb3), ADRB3 (gene 155) (UniProt P13945). Kind of assay: NVS_GPCR_hAdrb3: NovaScreen (NVS) G Protein-Coupled Receptor Assay for human Adrenergic, Beta 3 Receptor (Adrb3) (AID 2283262). The method, boiled down:
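A cell-free filter binding assay read by scintillation counting, with displacement of a specific radioligand measured after 1 hour. The receptor source was SK-N-MC extracts (cells pretreated with isoproterenol and 8-bromo-cAMP). Compounds were first tested at 25 uM in duplicate and then in concentration series.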

Assay [19] has as its target human Endothelin Receptor Type A (ETA), EDNRA (gene 1909) (UniProt P25101). In words: NVS_GPCR_hETA: NovaScreen (NVS) G Protein-Coupled Receptor Assay for human Endothelin Receptor Type A (ETA) (AID 2283265). In short, it runs like this:
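Binding of radioligand to membrane protein extracted from SH-SY5Y cells was read by filtration and scintillation after 3 h. Compounds were screened at 25 uM in duplicate, with hits followed up in singleton concentration series to 50 uM.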

Molecules are shown by their SMILES. Records with an inconclusive call do not appear. Some compounds were tested as several samples or in several runs, with calls that do not always agree. The source made the active and inactive calls. The calls were made as follows: active = hit-call score of the fitted dose curve at least 0.9, where 1 is the maximum; inconclusive = response in the unintended direction; inactive = score below 0.9.

Chain of Adenosine receptor A1 (Bos taurus) (P28190 whole entry, looked up): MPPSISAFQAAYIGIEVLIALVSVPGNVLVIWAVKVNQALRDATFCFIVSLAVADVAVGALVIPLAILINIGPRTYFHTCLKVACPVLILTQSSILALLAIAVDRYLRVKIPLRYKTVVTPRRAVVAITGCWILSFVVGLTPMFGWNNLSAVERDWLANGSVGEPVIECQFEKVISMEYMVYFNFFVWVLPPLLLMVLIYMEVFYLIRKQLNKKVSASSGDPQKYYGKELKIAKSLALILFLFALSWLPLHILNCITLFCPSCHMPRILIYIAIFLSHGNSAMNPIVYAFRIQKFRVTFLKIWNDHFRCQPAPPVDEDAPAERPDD
Chain of guinea pig Opioid, Kappa 1 Receptor (OpiateK), OPRK1 (gene 100135587) (P41144 whole entry, looked up): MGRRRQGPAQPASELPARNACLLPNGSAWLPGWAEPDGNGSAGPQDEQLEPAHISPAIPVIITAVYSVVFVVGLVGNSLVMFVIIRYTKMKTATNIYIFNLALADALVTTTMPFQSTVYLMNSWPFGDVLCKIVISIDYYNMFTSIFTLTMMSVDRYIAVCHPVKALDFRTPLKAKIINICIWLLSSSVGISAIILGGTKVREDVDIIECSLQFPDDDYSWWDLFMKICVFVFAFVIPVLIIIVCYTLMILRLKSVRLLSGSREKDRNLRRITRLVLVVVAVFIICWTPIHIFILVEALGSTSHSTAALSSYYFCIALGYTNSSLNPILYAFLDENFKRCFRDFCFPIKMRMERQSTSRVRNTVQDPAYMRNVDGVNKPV
Chain of human Serotonin, 5-Hydroxytryptamine Receptor 5A (5HT5A), HTR5A (gene 3361) (P47898 whole entry, looked up): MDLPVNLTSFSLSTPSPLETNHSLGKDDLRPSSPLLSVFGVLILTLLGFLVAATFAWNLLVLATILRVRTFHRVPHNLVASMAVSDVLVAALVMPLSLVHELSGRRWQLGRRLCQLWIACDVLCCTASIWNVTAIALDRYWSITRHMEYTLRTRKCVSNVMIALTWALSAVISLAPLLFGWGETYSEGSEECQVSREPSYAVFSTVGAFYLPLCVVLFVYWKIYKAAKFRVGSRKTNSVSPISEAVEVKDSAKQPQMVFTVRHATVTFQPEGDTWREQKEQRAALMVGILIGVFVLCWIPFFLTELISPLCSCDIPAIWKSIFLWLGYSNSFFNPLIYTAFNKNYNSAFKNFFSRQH
Chain of human Serotonin, 5-Hydroxytryptamine Receptor 7 (5HT7), HTR7 (gene 3363) (P34969 whole entry, looked up): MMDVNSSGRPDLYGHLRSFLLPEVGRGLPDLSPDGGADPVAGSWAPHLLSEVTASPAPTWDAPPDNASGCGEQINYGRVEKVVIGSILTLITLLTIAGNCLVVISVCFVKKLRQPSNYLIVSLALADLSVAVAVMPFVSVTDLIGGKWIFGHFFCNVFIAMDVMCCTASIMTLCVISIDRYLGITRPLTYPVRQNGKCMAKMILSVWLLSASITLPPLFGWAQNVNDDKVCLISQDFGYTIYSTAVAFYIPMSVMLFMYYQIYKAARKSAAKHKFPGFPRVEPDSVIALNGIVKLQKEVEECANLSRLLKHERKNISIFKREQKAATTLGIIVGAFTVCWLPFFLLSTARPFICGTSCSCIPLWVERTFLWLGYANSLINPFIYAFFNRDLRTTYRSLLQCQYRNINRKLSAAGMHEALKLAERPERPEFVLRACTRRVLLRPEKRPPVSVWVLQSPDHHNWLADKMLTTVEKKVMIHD
Chain of human Serotonin, 5-Hydroxytryptamine Receptor 6 (5HT6), HTR6 (gene 3362) (P50406 whole entry, looked up): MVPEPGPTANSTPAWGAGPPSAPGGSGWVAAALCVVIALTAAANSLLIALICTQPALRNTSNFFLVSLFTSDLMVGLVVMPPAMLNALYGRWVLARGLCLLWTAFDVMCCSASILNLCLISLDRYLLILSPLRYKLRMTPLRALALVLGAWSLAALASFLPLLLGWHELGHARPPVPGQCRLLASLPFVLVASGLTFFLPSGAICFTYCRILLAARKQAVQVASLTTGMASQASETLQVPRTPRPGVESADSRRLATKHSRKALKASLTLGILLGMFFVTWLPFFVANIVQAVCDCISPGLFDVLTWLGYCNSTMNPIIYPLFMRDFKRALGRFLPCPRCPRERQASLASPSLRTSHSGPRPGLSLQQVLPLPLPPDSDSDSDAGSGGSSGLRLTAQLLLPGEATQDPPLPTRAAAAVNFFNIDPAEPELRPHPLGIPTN
Chain of guinea pig Leukotriene D4 Receptor (LTD4), CYSLTR1 (gene 100135514) (Q2NNR5 whole entry, looked up): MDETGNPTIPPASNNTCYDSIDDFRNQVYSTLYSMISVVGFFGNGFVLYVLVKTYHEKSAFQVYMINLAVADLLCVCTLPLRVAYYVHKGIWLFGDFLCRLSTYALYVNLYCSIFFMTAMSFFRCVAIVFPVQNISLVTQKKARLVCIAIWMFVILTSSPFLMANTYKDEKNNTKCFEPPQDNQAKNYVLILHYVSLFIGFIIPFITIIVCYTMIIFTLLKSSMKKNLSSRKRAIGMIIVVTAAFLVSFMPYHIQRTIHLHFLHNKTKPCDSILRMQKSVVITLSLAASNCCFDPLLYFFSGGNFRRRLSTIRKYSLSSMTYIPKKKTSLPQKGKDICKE
Chain of human Adenosine A1 Receptor (AdoRA1), ADORA1 (gene 134) (P30542 whole entry, looked up): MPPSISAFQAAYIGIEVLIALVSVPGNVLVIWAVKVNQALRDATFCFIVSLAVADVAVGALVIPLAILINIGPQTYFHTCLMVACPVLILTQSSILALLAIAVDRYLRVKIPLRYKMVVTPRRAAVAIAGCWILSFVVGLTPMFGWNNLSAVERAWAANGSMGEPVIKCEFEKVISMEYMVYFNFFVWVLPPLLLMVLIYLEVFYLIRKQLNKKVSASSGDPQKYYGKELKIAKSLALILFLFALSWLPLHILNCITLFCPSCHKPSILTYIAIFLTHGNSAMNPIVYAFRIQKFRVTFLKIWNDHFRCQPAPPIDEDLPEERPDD
Chain of Beta-2 adrenergic receptor (Homo sapiens) (P07550 whole entry, looked up): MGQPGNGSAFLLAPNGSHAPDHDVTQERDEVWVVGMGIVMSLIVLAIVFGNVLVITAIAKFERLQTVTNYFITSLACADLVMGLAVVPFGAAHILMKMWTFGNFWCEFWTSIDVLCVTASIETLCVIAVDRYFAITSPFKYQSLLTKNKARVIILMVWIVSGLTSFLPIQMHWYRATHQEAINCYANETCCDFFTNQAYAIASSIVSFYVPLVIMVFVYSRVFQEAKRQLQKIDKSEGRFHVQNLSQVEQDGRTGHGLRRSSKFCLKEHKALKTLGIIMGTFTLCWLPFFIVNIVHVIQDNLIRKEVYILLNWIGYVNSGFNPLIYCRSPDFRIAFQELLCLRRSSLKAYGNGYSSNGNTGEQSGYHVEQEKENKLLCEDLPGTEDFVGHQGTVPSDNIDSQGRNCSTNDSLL
Chain of human Serotonin, 5-Hydroxytryptamine Receptor 2A (5HT2A), HTR2A (gene 3356) (P28223 whole entry, looked up): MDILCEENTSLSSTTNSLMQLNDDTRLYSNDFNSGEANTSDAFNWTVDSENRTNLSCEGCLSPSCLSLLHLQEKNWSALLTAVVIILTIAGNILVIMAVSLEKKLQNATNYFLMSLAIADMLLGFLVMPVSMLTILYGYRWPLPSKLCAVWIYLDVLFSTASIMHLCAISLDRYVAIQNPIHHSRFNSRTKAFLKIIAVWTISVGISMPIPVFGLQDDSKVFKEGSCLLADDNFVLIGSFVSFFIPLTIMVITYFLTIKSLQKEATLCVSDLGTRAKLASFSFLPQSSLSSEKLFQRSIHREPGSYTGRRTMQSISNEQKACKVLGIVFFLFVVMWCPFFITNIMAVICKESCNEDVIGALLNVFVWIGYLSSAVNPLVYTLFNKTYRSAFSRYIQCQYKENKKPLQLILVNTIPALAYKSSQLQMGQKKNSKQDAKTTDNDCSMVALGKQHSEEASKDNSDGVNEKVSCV
Chain of human Dopamine Receptor D4.4 (DRD4.4), DRD4 (gene 1815) (P21917 whole entry, looked up): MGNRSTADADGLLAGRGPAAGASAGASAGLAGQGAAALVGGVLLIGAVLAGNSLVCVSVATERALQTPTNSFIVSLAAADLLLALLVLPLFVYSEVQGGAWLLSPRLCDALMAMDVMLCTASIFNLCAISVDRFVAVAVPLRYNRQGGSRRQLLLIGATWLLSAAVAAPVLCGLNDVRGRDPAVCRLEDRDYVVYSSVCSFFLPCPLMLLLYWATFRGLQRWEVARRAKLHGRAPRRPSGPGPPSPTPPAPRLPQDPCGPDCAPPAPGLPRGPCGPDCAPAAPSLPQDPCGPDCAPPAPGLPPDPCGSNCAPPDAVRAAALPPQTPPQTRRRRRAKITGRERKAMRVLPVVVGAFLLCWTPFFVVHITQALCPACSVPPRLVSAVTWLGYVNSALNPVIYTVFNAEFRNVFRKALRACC
Chain of human Adrenergic, Alpha 2c Receptor (Adra2C), ADRA2C (gene 152) (P18825 whole entry, looked up): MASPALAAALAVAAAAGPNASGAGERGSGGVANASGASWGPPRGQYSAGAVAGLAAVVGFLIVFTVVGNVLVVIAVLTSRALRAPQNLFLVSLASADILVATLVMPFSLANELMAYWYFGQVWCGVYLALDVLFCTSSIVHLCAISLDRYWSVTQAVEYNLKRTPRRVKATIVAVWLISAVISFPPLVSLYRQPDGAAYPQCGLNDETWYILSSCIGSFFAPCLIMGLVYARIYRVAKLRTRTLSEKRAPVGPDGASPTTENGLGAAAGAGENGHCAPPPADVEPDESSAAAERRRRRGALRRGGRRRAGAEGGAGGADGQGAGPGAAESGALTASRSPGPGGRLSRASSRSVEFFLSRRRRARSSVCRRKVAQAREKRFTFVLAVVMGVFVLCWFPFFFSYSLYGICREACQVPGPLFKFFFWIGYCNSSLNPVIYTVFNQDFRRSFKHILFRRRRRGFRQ
Chain of human Adenosine A2a Receptor (AdoRA2a), ADORA2A (gene 135) (P29274 whole entry, looked up): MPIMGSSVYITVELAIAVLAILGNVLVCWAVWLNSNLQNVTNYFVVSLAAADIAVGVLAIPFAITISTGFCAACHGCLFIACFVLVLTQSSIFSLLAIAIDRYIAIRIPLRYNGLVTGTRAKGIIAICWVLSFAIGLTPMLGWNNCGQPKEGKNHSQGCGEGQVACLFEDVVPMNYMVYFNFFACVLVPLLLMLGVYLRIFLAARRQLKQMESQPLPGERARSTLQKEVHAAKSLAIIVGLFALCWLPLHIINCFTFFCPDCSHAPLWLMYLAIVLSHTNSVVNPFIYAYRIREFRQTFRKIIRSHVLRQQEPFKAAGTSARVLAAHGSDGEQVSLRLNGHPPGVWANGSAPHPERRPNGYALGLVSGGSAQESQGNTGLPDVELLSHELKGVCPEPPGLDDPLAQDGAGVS

As to `CC(C)(O)C(=O)Nc1ccc([N+](=O)[O-])c(C(F)(F)F)c1`, the molecule was called inactive in [1].
On to `CCC(C)c1cc([N+](=O)[O-])cc([N+](=O)[O-])c1O` (configuration not stated), for which the molecule was called inactive in assay [2].
For `CO/C=C(/C(=O)OC)c1ccccc1COc1cccc(C(F)(F)F)n1`, the call in assay [3] was inactive.
Turning to `O=C(O)C(F)(F)C(F)(F)C(F)(F)C(F)(F)C(F)(F)C(F)(F)C(F)(F)C(F)(F)F`, the AC50 in assay [2] is 25 µM (active); in [5], 17.7 µM (active); in assay [6], 10.6 µM (active); in assay [7], 25 µM (active). Moreover, in assay [4], the molecule was classed as inactive.
For `Cc1cccc(C)c1N`, the molecule was classed as inactive in assay [8].
Turning to `Oc1c(Cl)c(Cl)c(Cl)c(Cl)c1Cl`, the AC50 in assay [9] is 15.5 µM (active); in [1], 12.6 µM (active); in [6], 13.1 µM (active). Besides, the result in [10], in assay [4], in [1] and in assay [11] was inactive.
As for `COc1ccc(O)c(C(C)(C)C)c1`, the molecule was classed as inactive in [5], in [13] and in assay [14]. Further, the concentration at half-maximal activity (AC50) in [12] is 25 µM (active).
For `C[C@]12CCC(=O)C=C1CC[C@@H]1[C@@H]2CC[C@]2(C)C(=O)CC[C@@H]12`, the outcome in assay [1] and in assay [13] was inactive.
Take `Clc1ccc(Cl)cc1`: the result in [10] was inactive.
For `Oc1ccc(Cl)cc1Cl`, the call in assay [9] and in [12] was inactive.
`O=S(=O)(O)C(F)(F)C(F)(F)C(F)(F)C(F)(F)C(F)(F)C(F)(F)F`: the AC50 in assay [2] was 10.8 µM (active).
As to `CCC(C)(c1ccc(O)cc1)c1ccc(O)cc1`, the AC50 in assay [2] is 6.38 µM (active); in assay [5], 13.4 µM (active); in assay [12], 6.29 µM (active); in [11] it was 25 µM (active); in [13], 15.9 µM (active). The molecule was called inactive in assay [1].
For the molecule `Cc1ccccc1O`, in assay [10], the molecule was classed as inactive.
Take `CN(C)c1nc(=O)n(C2CCCCC2)c(=O)n1C`: the outcome in [15] was inactive.
On to `CCCCCCCCCC[N+](C)(C)CCCCCCCCCC`, for which the half-maximal activity concentration (AC50) in assay [9] is 34 µM (active); in [3] it was 22.5 µM (active); in [8], 5 µM (active); in assay [16], 25 µM (active); in assay [5] it was 9.63 µM (active); in assay [12], 13.9 µM (active). The AC50 is 5.73 µM (active) in assay [13]; 5.34 µM (active) in assay [17]; 3.53 µM (active) in assay [7]; 17.5 µM (active) in [15]; 7.1 µM (active) in assay [18]; 25 µM (active) in assay [14]. Moreover, the concentration at half-maximal activity (AC50) in assay [19] was 6.49 µM (active).
